# Results as given in PubChem BioAssay (NCI).
# This is part of a sample that, as a whole, favours compounds with a hit. Of some 79,000 tested, about 15% had one in any assay. Values without a mark were called inactive. Calls of active or inactive are those of the source. No stated cut-off is given here; in the data, active means growth inhibition above about 70%; inactive means the rest.
# Columns and labels:
# [1] = NCI Yeast Anticancer Drug Screen. Data for the wt2 strain (AID 169);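 further: 0% = growth of vehicle-treated yeast cultures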; conditions: S. cerevisiae wt2 strain growth inhibition, stronger effect = higher value
# How it was run: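 Read-out: growth inhibition versus vehicle-treated control cultures after compound exposure of the yeast strain.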
# [2] = NCI Yeast Anticancer Drug Screen. Data for the mlh1 strain (AID 171);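 further: 0% = growth of vehicle-treated control cultures of the same strain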; conditions: S. cerevisiae mlh1 strain growth inhibition, stronger effect = higher value
# How it was run: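 Read-out: growth inhibition versus vehicle controls. Strain: engineered yeast with a defined DNA repair or cell cycle defect, compound-treated.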
# [3] = NCI Yeast Anticancer Drug Screen. Data for the sgs1 strain (AID 173);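 further: 0% = growth of vehicle-only control cultures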; conditions: S. cerevisiae sgs1 mutant, stronger effect = higher value
# How it was run: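 Read-out: yeast growth inhibition relative to vehicle controls, following compound exposure of a strain with a defined DNA repair/cell cycle alteration.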
# [4] = NCI Yeast Anticancer Drug Screen. Data for the mlh1 rad18 strain (AID 175); conditions: S. cerevisiae mlh1 rad18 strain growth inhibition, stronger effect = higher value
# How it was run: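 Yeast w/ defined DNA-repair lesions; compound exposure; growth vs vehicle controls → % inhibition.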
# [5] = NCI Yeast Anticancer Drug Screen. Data for the rad18 strain (AID 177); conditions: S. cerevisiae rad18 mutant growth inhibition, stronger effect = higher value
# How it was run: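 Readout: growth inhibition vs vehicle controls. Cells: genetically altered yeast strain, DNA repair defect.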
# [6] = NCI Yeast Anticancer Drug Screen. Data for the rad52 strain (AID 147);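 further: 0% = growth of vehicle-treated control cultures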; conditions: S. cerevisiae rad52 mutant growth inhibition, stronger effect = higher value
# How it was run: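 Read-out: growth inhibition versus vehicle-treated controls. Cells were a DNA repair-deficient yeast strain treated with compounds.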
# [7] = NCI Yeast Anticancer Drug Screen. Data for the wt1 strain (AID 149);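 further: 0% = growth of vehicle-treated wt1 cultures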; conditions: S. cerevisiae wt1 strain (SPY 50644) growth inhibition, stronger effect = higher value
# How it was run: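 Compounds are added to wt1 yeast cultures. Growth is then measured. Inhibition is expressed relative to vehicle-treated controls.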
# [8] = NCI Yeast Anticancer Drug Screen. Data for the rad50EPP+ strain (AID 151);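 further: 0% = growth of vehicle-treated control cultures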; conditions: S. cerevisiae rad50 mutant strain, stronger effect = higher value
# How it was run: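 Growth inhibition read against vehicle controls in rad50EPP+ yeast, a strain altered in DNA damage repair, after compound exposure.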
# [9] = NCI Yeast Anticancer Drug Screen. Data for the mgt1 strain (AID 153); conditions: S. cerevisiae mgt1 mutant growth inhibition, stronger effect = higher value
# How it was run: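 mgt1 yeast grown with test compound; read-out is growth inhibition versus vehicle-treated cultures.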
# [10] = NCI Yeast Anticancer Drug Screen. Data for the rad50 strain (AID 155);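 further: 0% = growth of vehicle-only cultures of the same strain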; conditions: S. cerevisiae rad50 strain growth inhibition, stronger effect = higher value
# How it was run: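 Inhibition values express reduced yeast growth in compound-treated cultures relative to vehicle-treated controls.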
# [11] = NCI Yeast Anticancer Drug Screen. Data for the mec2-1 strain (AID 157); conditions: S. cerevisiae mec2-1 strain, stronger effect = higher value
# How it was run: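 Yeast mec2-1 mutant treated with compound. Readout: growth inhibition vs vehicle controls.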
# [12] = NCI Yeast Anticancer Drug Screen. Data for the rad14 strain (AID 159);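 further: 0% = growth of vehicle-treated control cultures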; conditions: S. cerevisiae rad14 strain growth inhibition, stronger effect = higher value
# How it was run: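 A mutant yeast strain defective in DNA damage repair is treated with compound; inhibition of its growth is scored against untreated, vehicle-exposed cultures.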
# [13] = NCI Yeast Anticancer Drug Screen. Data for the sgs1 mgt1 strain (AID 161);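 further: 0% = growth of cultures given vehicle only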; conditions: S. cerevisiae sgs1 mgt1 strain, stronger effect = higher value
# How it was run: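 Test agents were incubated with a DNA-repair-mutant yeast strain. Growth was then read and compared against vehicle-treated controls.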
# [14] = NCI Yeast Anticancer Drug Screen. Data for the CLN2oe strain (AID 163);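 further: 0% = growth of vehicle-only control cultures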; conditions: S. cerevisiae CLN2oe strain, stronger effect = higher value
# How it was run: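 Read-out: yeast growth inhibition, expressed relative to vehicle-only controls. The strain bears an engineered cell-cycle alteration.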
# [15] = NCI Yeast Anticancer Drug Screen. Data for the cln2 rad14 strain (AID 165);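 further: 0% = growth equal to vehicle treated cultures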; conditions: S. cerevisiae cln2 rad14 strain, stronger effect = higher value
# How it was run: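 cln2 rad14 yeast strain; compound exposure; growth inhibition read vs vehicle controls.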
# [16] = NCI Yeast Anticancer Drug Screen. Data for the bub3 strain (AID 167); conditions: S. cerevisiae bub3 mutant strain, stronger effect = higher value
# How it was run: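 Steps: expose the mutant yeast strain to compound; grow alongside vehicle-treated cultures; measure growth; express inhibition against the vehicle cultures.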
# [17] = at 5.0 µM (retest, dose inferred, filed as 0.5)
# [18] = at 50.0 µM (retest, dose inferred, filed as 5.0)
smiles,measurement,setting,value
NCCCSc1ccccc1,growth inhibition,[1]; at 1.2 µM,-2%
same,growth inhibition,[1]; at 3.7 µM,-2%
same,growth inhibition,[1]; at 11.0 µM,-2%
same,growth inhibition,[1]; at 33.0 µM,-2%
same,growth inhibition,[1]; at 100.0 µM,-1%
same,growth inhibition,[2]; at 1.2 µM,-2%
same,growth inhibition,[2]; at 3.7 µM,-4%
same,growth inhibition,[2]; at 11.0 µM,-2%
same,growth inhibition,[2]; at 33.0 µM,-4%
same,growth inhibition,[2]; at 100.0 µM,-2%
same,growth inhibition,[3]; at 1.2 µM,0%
same,growth inhibition,[3]; at 3.7 µM,1%
same,growth inhibition,[3]; at 11.0 µM,2%
same,growth inhibition,[3]; at 33.0 µM,0%
same,growth inhibition,[3]; at 100.0 µM,1%
same,growth inhibition,[4]; [17],-21%
same,growth inhibition,[4]; [18],-15%
same,growth inhibition,[4]; at 50.0 µM,-4.65%
same,growth inhibition,[5]; at 1.2 µM,-1%
same,growth inhibition,[5]; at 3.7 µM,-1%
same,growth inhibition,[5]; at 11.0 µM,-8%
same,growth inhibition,[5]; at 33.0 µM,1%
same,growth inhibition,[5]; at 100.0 µM,-1%
OC(c1ccccc1)(c1ccccc1)c1nccc2ccccc12,growth inhibition,[6]; at 1.2 µM,40%
same,growth inhibition,[6]; at 3.7 µM,39%
same,growth inhibition,[6]; at 11.0 µM,48%
same,growth inhibition,[6]; at 33.0 µM,62%
same,growth inhibition,[6]; at 100.0 µM,81% (active)
same,growth inhibition,[7]; at 1.2 µM,3%
same,growth inhibition,[7]; at 3.7 µM,-3%
same,growth inhibition,[7]; at 11.0 µM,26%
same,growth inhibition,[7]; at 33.0 µM,-2%
same,growth inhibition,[7]; at 100.0 µM,29%
same,growth inhibition,[8]; at 1.2 µM,14%
same,growth inhibition,[8]; at 3.7 µM,14%
same,growth inhibition,[8]; at 11.0 µM,32%
same,growth inhibition,[8]; at 33.0 µM,13%
same,growth inhibition,[8]; at 100.0 µM,0%
same,growth inhibition,[9]; at 1.2 µM,-11%
same,growth inhibition,[9]; at 3.7 µM,8%
same,growth inhibition,[9]; at 11.0 µM,11%
same,growth inhibition,[9]; at 33.0 µM,15%
same,growth inhibition,[9]; at 100.0 µM,51%
same,growth inhibition,[10]; at 1.2 µM,4%
same,growth inhibition,[10]; at 3.7 µM,15%
same,growth inhibition,[10]; [17],14%
same,growth inhibition,[10]; at 11.0 µM,24%
same,growth inhibition,[10]; at 33.0 µM,39%
same,growth inhibition,[10]; [18],50%
same,growth inhibition,[10]; at 50.0 µM,67.7%
same,growth inhibition,[10]; at 100.0 µM,70% (active)
same,growth inhibition,[11]; at 1.2 µM,0%
same,growth inhibition,[11]; at 3.7 µM,3%
same,growth inhibition,[11]; [17],2%
same,growth inhibition,[11]; at 11.0 µM,9%
same,growth inhibition,[11]; at 33.0 µM,7%
same,growth inhibition,[11]; [18],40%
same,growth inhibition,[11]; at 50.0 µM,75% (active)
same,growth inhibition,[11]; at 100.0 µM,49%
same,growth inhibition,[12]; at 1.2 µM,3%
same,growth inhibition,[12]; at 3.7 µM,2%
same,growth inhibition,[12]; at 11.0 µM,3%
same,growth inhibition,[12]; at 33.0 µM,3%
same,growth inhibition,[12]; at 100.0 µM,39%
same,growth inhibition,[13]; [17],-4%
same,growth inhibition,[13]; [18],58%
same,growth inhibition,[13]; at 50.0 µM,71.5% (active)
same,growth inhibition,[14]; at 1.2 µM,25%
same,growth inhibition,[14]; at 3.7 µM,34%
same,growth inhibition,[14]; at 11.0 µM,28%
same,growth inhibition,[14]; at 33.0 µM,35%
same,growth inhibition,[14]; at 100.0 µM,59%
same,growth inhibition,[15]; [17],6%
same,growth inhibition,[15]; [18],7%
same,growth inhibition,[15]; at 50.0 µM,55.4%
same,growth inhibition,[16]; at 1.2 µM,14%
same,growth inhibition,[16]; at 3.7 µM,22%
same,growth inhibition,[16]; [17],0%
same,growth inhibition,[16]; at 11.0 µM,25%
same,growth inhibition,[16]; at 33.0 µM,25%
same,growth inhibition,[16]; [18],45%
same,growth inhibition,[16]; at 50.0 µM,60.6%
same,growth inhibition,[16]; at 100.0 µM,75% (active)
same,growth inhibition,[1]; at 1.2 µM,-56%
same,growth inhibition,[1]; at 3.7 µM,-17%
same,growth inhibition,[1]; at 11.0 µM,-31%
same,growth inhibition,[1]; at 33.0 µM,-21%
same,growth inhibition,[1]; at 100.0 µM,38%
same,growth inhibition,[2]; at 1.2 µM,-2%
same,growth inhibition,[2]; at 3.7 µM,12%
same,growth inhibition,[2]; at 11.0 µM,5%
same,growth inhibition,[2]; at 33.0 µM,14%
same,growth inhibition,[2]; at 100.0 µM,54%
same,growth inhibition,[3]; at 1.2 µM,15%
same,growth inhibition,[3]; at 3.7 µM,3%
same,growth inhibition,[3]; at 11.0 µM,4%
same,growth inhibition,[3]; at 33.0 µM,16%
same,growth inhibition,[3]; at 100.0 µM,71% (active)
same,growth inhibition,[4]; [17],12%
same,growth inhibition,[4]; [18],74% (active)
same,growth inhibition,[4]; at 50.0 µM,51%
same,growth inhibition,[5]; at 1.2 µM,0%
same,growth inhibition,[5]; at 3.7 µM,14%
same,growth inhibition,[5]; at 11.0 µM,27%
same,growth inhibition,[5]; at 33.0 µM,55%
same,growth inhibition,[5]; at 100.0 µM,63%
